Source: PubChem (several laboratories)
Mcl1-Noxa inh – Mcl-1/Noxa binding inhibitors, primary screen, biochemical, TR-FRET, 1536-well; 220,000 compounds, 1.5% hits; Induced myeloid leukemia cell differentiation protein Mcl-1 (Homo sapiens), Q07820; inhibition, % at 21.7 µM; TR-FRET Mcl-1/Noxa peptide binding, 2 h; AID 1022, 2008;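 active = compounds that cut the protein-peptide binding signal by more than 50% relative to plate controls in a single-dose test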;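 also: His-tagged Mcl-1 with rhodamine Noxa BH3 peptide and terbium anti-His antibody; 0% = Mcl-1 plus Noxa peptide wells and 100% = peptide-only wells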
Target sequence (Q07820 whole entry, looked up): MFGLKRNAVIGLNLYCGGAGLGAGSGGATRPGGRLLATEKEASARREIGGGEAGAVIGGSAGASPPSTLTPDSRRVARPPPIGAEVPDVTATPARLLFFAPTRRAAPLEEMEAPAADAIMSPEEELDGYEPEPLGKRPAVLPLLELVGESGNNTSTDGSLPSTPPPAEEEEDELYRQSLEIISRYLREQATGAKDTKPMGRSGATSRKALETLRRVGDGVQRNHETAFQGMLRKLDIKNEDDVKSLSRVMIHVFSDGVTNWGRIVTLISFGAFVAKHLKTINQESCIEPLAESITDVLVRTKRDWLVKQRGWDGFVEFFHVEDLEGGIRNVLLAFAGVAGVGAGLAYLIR
14-3-3 Bad inh – inhibitors of 14-3-3 zeta/Bad binding, primary screen, biochemical, TR-FRET, bovine 14-3-3 zeta | 14-3-3 protein zeta/delta (Bos taurus), P63103 | TR-FRET 14-3-3zeta/Dy647-pBad peptide displacement, 1 h | AID 781, 2007 | inhibition, % at 21.7 µM | 220,000 compounds, 0.71% hits;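 active = inhibition above about 70%, limit read from the data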;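 also: 0% = full 14-3-3 plus peptide FRET controls and 100% = background without 14-3-3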
MCL1 BIM primary – inhibitors of MCL1 binding to BIM-BH3, primary screen, biochemical, fluorescence polarization. Induced myeloid leukemia cell differentiation protein Mcl-1 (Homo sapiens), Q07820. GST-MCL1 / FITC-Bim-BH3 fluorescence polarization. inhibition, % at 10.9 µM. 320,000 compounds, 0.68% hits. AID 2057, 2009;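 active = inhibition above the mean inhibition of all tested compounds plus 3 SD, set per campaign, cut at about 40% in these data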;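 also: 0% = DMSO wells and 100% = unlabeled Bim-BH3 peptide control; higher means more loss of mP so more displacement of Bim peptide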
Mcl-1 Bim block – inhibitors of Bim peptide binding to Mcl-1, primary screen, biochemical, bead-based flow cytometry, multiplex; Bim peptide-Mcl-1 binding; Induced myeloid leukemia cell differentiation protein Mcl-1 (Homo sapiens), Q07820; 190,000 compounds, 0.1% hits; inhibition, % at 10 µM; in the data active = inhibition above about 40%;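 also: 0% = no compound tracer wells and 100% = peptide blocker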
eIF4E 4G PPI – eIF4E–eIF4G protein interaction inhibitors, primary screen, biochemical, uHTS, TR-FRET, eIF4GI fragment | 220,000 compounds, 0.37% hits | TR-FRET eIF4E-eIF4GI(517-606) binding, 2 h | Eukaryotic translation initiation factor 4E (Mus musculus) + Eukaryotic translation … | inhibition, % at 21.7 µM;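 active = inhibition above about 30%, limit read from the data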;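 also: 0% = full FRET control wells and 100% = background wells lacking eIF4GI fragment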
Mcl1 Bid PPI – Mcl-1/Bid binding inhibitors, primary screen, biochemical, TR-FRET, 1536-well. Induced myeloid leukemia cell differentiation protein Mcl-1 (Homo sapiens), Q07820. inhibition, % at 21.7 µM. TR-FRET Mcl-1/Bid-Dy647 peptide binding. 220,000 compounds, 0.97% hits;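 active = compounds that cut the binding signal by more than half at the single screening dose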;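 also: His-tagged Mcl-1 with europium anti-His antibody binding Bid BH3 peptide; 0% = Mcl-1 plus peptide wells and 100% = peptide-only wells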
BCLXL inh confirm – Bcl-xL inhibitors blocking Bim BH3 binding, confirmation, counter-screen for MCL1 inhibitor project, biochemical, fluorescence polarization. shares compounds with MCL1 BIM primary. GST-Bcl-xL / FITC-Bim BH3 peptide FP binding. inhibition, % at 10.9 µM. 1,700 compounds, 54% hits. AID 2166, 2009;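 active = inhibition above a cutoff equal to the mean inhibition of all tested compounds plus 3 SD, cut at about 30% in these data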;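 also: 0% = DMSO wells and 100% = unlabeled Bim BH3 control peptide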
Target sequence (Q07817 whole entry, looked up): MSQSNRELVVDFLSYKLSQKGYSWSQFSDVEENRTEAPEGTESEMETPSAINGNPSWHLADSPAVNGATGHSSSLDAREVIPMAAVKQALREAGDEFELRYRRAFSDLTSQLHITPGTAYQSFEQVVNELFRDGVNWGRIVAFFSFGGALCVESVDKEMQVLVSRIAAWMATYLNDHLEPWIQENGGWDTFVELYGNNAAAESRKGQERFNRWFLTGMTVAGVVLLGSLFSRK
MCL1 BIM confirm – inhibitors of MCL1 binding to BIM-BH3, confirmation, biochemical, fluorescence polarization, triplicate. shares compounds with MCL1 BIM primary. GST-MCL1 / FITC-Bim-BH3 fluorescence polarization. inhibition, % at 10.9 µM. 1,700 compounds, 61% hits. AID 2168, 2009;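 active = inhibition above the average of all tested compounds plus 3 SD, cut at about 40% in these data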;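 also: 0% = DMSO wells and 100% = unlabeled Bim-BH3 control peptide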
* marks the source's active call; other numbers are inactive results; / = no result shown; + = active, no number. A selection: hits, their analogues and other compounds. The true share with any hit is near 2.6%.

SMILES	Mcl1-Noxa inh	14-3-3 Bad inh	MCL1 BIM primary	Mcl-1 Bim block	eIF4E 4G PPI	Mcl1 Bid PPI	BCLXL inh confirm	MCL1 BIM confirm
COc1ccccc1C(=O)Nc1ccc2c(c1)nc1n2CCN(C2CCCCC2)C1	/	/	4	/	/	/	/	/
CCC1CCCCN1C(=O)CCn1c(=O)oc2ccccc21 (configuration not stated)	/	/	-6	/	/	/	/	/
O=C(COc1ccccc1)Nc1cccc(-c2nc3cc4ccccc4cc3[nH]2)c1	16	-2	8	0	-6	-5	/	/
NS(=O)(=O)c1ccc(CNC(=O)c2cc(-c3cccnc3)nc3ccc(Br)cc23)cc1	/	/	51*	/	/	/	5	-3
CC(=O)Oc1ccc(N2C(=O)C3C(C2=O)C(C(=O)c2ccc(Cl)cc2)N2CCCC32)cc1 (configuration not stated)	17	0	74*	/	-5	-21	66*	86*
CN(C)/C=C1\SC(=S)N(c2ccc(F)cc2)C1=O	16	-7	10	/	0	-35	/	/
CC1(OC(=O)c2cccs2)C(=O)C=C2C=C3CCCN3C=C2C1=O (configuration not stated)	72*	7	63*	/	24	-64	44*	63*
Cc1noc(C)c1COC(=O)c1csc2c1CCC(C)C2 (configuration not stated)	/	/	2	/	/	/	/	/
CC(=O)N1CCc2cc(Br)cc(S(=O)(=O)N3CCN(c4ccccn4)CC3)c21	/	/	0	/	/	/	/	/
CCCn1c(NCc2cccs2)nc2ccccc21	33	10	-5	-4	3	-16	/	/
O=C(Nc1ccc2nc(-c3ccco3)c(-c3ccco3)nc2c1)N1CCN(c2ccccn2)CC1	64*	-3	53*	15	1	-55	58*	71*
CSc1cccc(NC(=O)c2ccccc2N(C)S(C)(=O)=O)c1	2	-11	-9	-4	-8	1	/	/
C=CCN1C=C2C(=O)C(C)(OC(=O)CCC(=O)OC)C(=O)C(Br)=C2C=C1c1ccc(OC)cc1 (configuration not stated)	13	-6	74*	/	-1	-124	52*	56*
COc1ccc(S(=O)(=O)/N=C2/NC(=O)/C(=C\c3ccco3)S2)cc1	29	-20	55*	-7	-3	-26	13	11
C/C(=N\NC(=O)c1cc(O)cc(O)c1)c1ccc(NC(=O)Cc2ccccc2)cc1	/	/	78*	/	/	/	46*	93*
COc1ccc(S(=O)(=O)/N=C2/NC(=O)/C(=C/c3ccco3)S2)cc1	9	0	42*	-2	-2	-40	18	24
CN1CCc2c(sc3c2C(=O)NC(c2ccco2)N3)C1 (configuration not stated)	24	10	40	-1	-1	-24	/	/
CCOc1cc(C2C3=C(CCCC3=O)N(C)C3=C2C(=O)CCC3)cc(Cl)c1O	8	-16	50*	0	-3	-22	26	24
N#CC1=C(N)C2=CCCC[C@H]2[C@H](c2cccc(F)c2)C1(C#N)C#N	24	-18	45*	-7	18	-56	24	25
CCCOc1ccc(CNC(=S)Nc2ccccc2)cc1Cl	/	/	42*	/	/	/	7	9
Cc1ccccc1OCCSCc1nc2ccccc2[nH]1	5	2	3	-3	2	10	/	/
O=C(N/N=C/c1ccncc1)c1cc([N+](=O)[O-])cc([N+](=O)[O-])c1O	84*	89*	43*	-2	13	9	12	49*
Cc1onc(-c2ccccc2Cl)c1C(=O)NCc1ccc2c(c1)cc(C)n2C	-7	-8	77*	/	-29	-139	34*	47*
COc1cc(/C=C(\C#N)C(=O)Nc2cccc3ncccc23)cc(OC)c1OC	21	35	3	-6	1	-7	/	/
COC(=O)C(Nc1nccs1)(OC)C(F)(F)F (configuration not stated)	-13	-8	68*	-4	-3	-31	71*	106*
SMILES	Mcl1-Noxa inh	14-3-3 Bad inh	MCL1 BIM primary	Mcl-1 Bim block	eIF4E 4G PPI	Mcl1 Bid PPI	BCLXL inh confirm	MCL1 BIM confirm
CC(=O)Nc1nc2n(n1)C(c1ccccc1)C=C(c1ccccc1)N2 (configuration not stated)	9	2	53*	-1	-1	-12	57*	80*
CCOC(=O)CNC(=O)CSc1nc(Cc2ccccc2)nc2ccccc12	/	/	5	/	/	/	/	/
O=C(Nc1ccc2c(c1)nc1n2CCN(C2CCCCC2)C1)NC1CCCCC1	41	34	67*	-5	-1	-25	44*	54*
C/C(=N\NC(=O)Cc1csc(N2CCOCC2)n1)c1ccccc1	6	10	10	0	-6	-26	/	/
COc1cc2c(cc1OC)CN(c1ccc3ccccc3n1)CC2	/	/	-7	/	/	/	/	/
CCN(CC)S(=O)(=O)c1ccc(OC)c(NC(=O)Cc2cccs2)c1	56*	44	40*	-1	34*	-60	22	51*
CCOc1ccccc1CNC(=O)CCC(=O)N1Cc2ccccc2Oc2ncccc21	/	/	2	/	/	/	/	/
Cc1ccc(NCc2ccccc2O)cc1C	17	-7	1	-1	0	-43	/	/
CC(NC(=O)Cc1ccsc1)c1ccc(Cl)cc1Cl (configuration not stated)	/	/	0	/	/	/	/	/
CC(C)c1ccc([N+](=O)[O-])cc1S(=O)(=O)N1CCN(C)CC1	/	/	4	/	/	/	/	/
Cn1c(CNc2ccc(O)cc2)nc2ccccc21	/	/	66*	/	/	/	81*	82*
